Rab9 prom act – qHTS Assay for Rab9 Promoter Activators. Huh7 Rab9 promoter-luciferase reporter, luminescence, 24 h. Potency, µM (titrated, usually from 9.22 µM), for the others: at the top dose activation, negative = inhibition, hits mostly activators. actives 2.8% (n = 320,000). AID 485297, 2010; also: % of control where 0% means no effect; nearly all actives have a fitted effect of over 60% in size
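Quantitative HTS format; Huh7 Rab9-luciferase reporter cells (1500/well) receive compound 2 h post-plating, incubate 24 h at 37 °C, then get luciferase reagent for 10 min before luminescence reading.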
KinaseGlo FLuc – Counterscreen for Luciferase (Kinase-Glo TM) Inhibition; AID 1379, 2008; Kinase-Glo luciferase, ATP luminescence, 8 min; Potency, µM (highest dose often 38.3 µM), without a hit: at the top dose activity change, negative = inhibition, most hits filed as inhibitors; Luciferin 4-monooxygenase (Photuris pensylvanica), Q27757; actives 0.28% (n = 200,000); also: % is scaled to controls: 0 for no effect and ±100 for the full control effect; nearly all actives have a fitted effect of over 60% in size
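Light output from Kinase-Glo luciferase with luciferin and 10 uM ATP in 50 mM imidazole pH 7.2, KCl, MgCl2, Tween 20, BSA; compound pin-delivered, 8-min ambient incubation, then luminescence read.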
ELG1 genotoxic – qHTS screen for small molecules that induce genotoxicity in human embryonic kidney (HEK293T) cells expressing luciferase-tagged ELG1; Potency, µM (highest dose often 46 µM), for the others: at the top dose activity change, positive = activation, actives largely listed as activators; HEK293T ELG1-luciferase reporter, luminescence, 16 h; actives 1.3% (n = 330,000); also: % of control where 0% means no effect; nearly all actives have a fitted effect of over 60% in size
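Luminescence read-out: rising ELG1-luciferase signal, reflecting elevated ELG1 protein under genetic stress, flags genotoxic compounds. Cells were treated for 16 hr at 37 °C before ONE-Glo detection.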
NPC1 promoter act – qHTS Assay for NPC1 Promoter Activators; Huh7 NPC1 promoter luciferase reporter, 24 h; Potency, µM (series often up to 9.22 µM), for the others: top-dose activation, hits mostly activators; actives 2.4% (n = 320,000); also: % of control where 0% means no effect; nearly all actives have a fitted effect of over 60% in size
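Cells: Huh7 expressing luciferase under the NPC1 promoter, 1500/well. Seeded 2 h, compound added, incubated 24 h at 37 °C. Luciferase reagent, 10 min ambient, then luminescence.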
SMN2 splice up – qHTS Assay for Enhancers of SMN2 Splice Variant Expression | HEK293 SMN2-luciferase splicing reporter, luminescence, 30-36 h | Potency, µM (highest dose often 46.1 µM), without a hit: at the top dose activity change, positive = activation, most hits filed as activators | actives 2.8% (n = 210,000) | AID 1458, 2008; also: % of control where 0% means no effect; nearly all actives have a fitted effect of over 55% in size
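HEK293 cells carry an SMN2 minigene-luciferase reporter in which exon 7 inclusion puts luciferase in frame. Cells were seeded at 2000 cells/well, attached for 10-12 hours, then exposed to compounds for 30-36 hours at 37C before ONE-Glo luminescence.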
FLuc modulator – qHTS profiling assay for firefly luciferase inhibitor/activator using purifed enzyme and Km concentrations of substrates (counterscreen for miR-21 project). Luciferin 4-monooxygenase (Photinus pyralis), P08659. AID 588342, 2011. purified FLuc, Km substrates, luminescence inhibition. Potency, µM (series often up to 57.5 µM), for inactives: top-dose activity change, negative = inhibition, actives largely listed as inhibitors. actives 6.9% (n = 360,000);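 also: plate controls were vehicle for no effect and reference inhibitor for full effect; nearly all actives have a fitted effect of over 55% in size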
Target sequence (P08659 whole entry, looked up): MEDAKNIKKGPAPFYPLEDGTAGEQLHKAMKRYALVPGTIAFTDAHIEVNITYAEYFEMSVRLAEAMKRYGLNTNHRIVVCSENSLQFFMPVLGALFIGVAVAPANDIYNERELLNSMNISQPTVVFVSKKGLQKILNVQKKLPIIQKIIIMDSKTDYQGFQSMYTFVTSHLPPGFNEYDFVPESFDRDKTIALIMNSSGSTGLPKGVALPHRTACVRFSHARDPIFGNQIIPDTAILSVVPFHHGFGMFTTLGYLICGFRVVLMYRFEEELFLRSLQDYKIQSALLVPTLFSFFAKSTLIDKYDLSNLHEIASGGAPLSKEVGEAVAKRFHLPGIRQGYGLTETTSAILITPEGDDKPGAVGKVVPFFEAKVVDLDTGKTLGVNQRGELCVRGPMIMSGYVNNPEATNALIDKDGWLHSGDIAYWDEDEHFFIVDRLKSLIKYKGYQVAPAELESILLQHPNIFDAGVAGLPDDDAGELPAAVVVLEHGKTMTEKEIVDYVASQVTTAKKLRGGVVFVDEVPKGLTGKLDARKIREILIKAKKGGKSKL
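Purified P. pyralis luciferase, 10 nM final, with Km-level 10 uM D-luciferin and 10 uM ATP in 50 mM Tris acetate pH 7.5, 10 mM Mg acetate, 0.01% Tween-20, 0.05% BSA; 6-point qHTS titration about 60 µM downward; luminescence read.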
* = called active by the depositor; ? = inconclusive; . = no result shown; [ ] = remark or other dose. Sampled rows, rich in hits. Any-hit rate of the full collection: about 7.5%. Calls follow the shape of the dose curve; as a rule, active = well fitted curve in the direction sought with a large enough effect; inconclusive = small, poorly fitted or top-dose-only effect, or another doubt; inactive = no such curve, though single readings can be large; an effect the other way counts as inactive or inconclusive. Potency is read from the fitted curve at half-maximal effect.

SMILES	Rab9 prom act	KinaseGlo FLuc	ELG1 genotoxic	NPC1 promoter act	SMN2 splice up	FLuc modulator
COc1ccc(/C=N/N2CCN(C)CC2)cc1O	-3%	3%	-5%	1%	5%	0%
Cc1cccc2c1OCC/C2=N\NC(=O)COc1ccccc1Cl	3.2µM*	-13%	?	2.2µM*	22%	3.8µM*
CN(CC(=O)Nc1ccc(SC(F)F)cc1)C1CCCCC1	2%	-1%	-7%	-3%	-5%	-3%
C=CCc1c(C)nc(-c2ccccc2)nc1N/N=C/c1ccccc1	-3%	0%	1%	0%	9%	9.5µM*
CC(=O)c1cccc(NC(=O)/C=C/c2ccc([N+](=O)[O-])s2)c1	-36%	9%	2.9µM*	-35%	-82%	-2%
O=S(=O)(Nc1ccc2c(c1)OCO2)c1ccccc1	1%	-3%	3%	-2%	-7%	4%
O=C(COc1ccccc1)Nc1ccc2c(c1)nc1n2CCOC1	?	9%	?	?	3%	?
Cn1c(-c2ccccc2)cc2c3no[n+]([O-])c3ccc21	-28%	4%	5%	?	-80%	13µM*
CCOc1cc(C(=O)NCCc2csc3nc(-c4ccccc4F)nn23)cc(OCC)c1OCC	.	.	.	.	.	-13%
COc1ccccc1NC(=O)c1oc2ccccc2c1NC(=O)Cc1ccccc1	.	.	.	.	-1%	0%
N=C1C(c2nc3ccccc3[nH]2)=C(O)CN1c1ccccc1	?	4%	21µM*	23%	19%	8.5µM*
COc1ccccc1NC(=O)CCNS(=O)(=O)c1ccc2c(c1)CCCC(=O)N2	.	.	.	.	.	-7%
CCCC(=O)Nc1nc(-c2ccc(OC)cc2)cs1	?	17%	?	24%	?	?
CC(C)c1ccc(NS(=O)(=O)c2ccc3[nH]c(=O)ccc3c2)cc1	.	.	.	.	.	-12%
Cc1c(C(=O)NC2CCOC2)oc2c(F)cccc12 (stereo not given)	2.5µM*	.	18%[9.26 µM]	2.2µM*	.	11µM*
C=CCNC(=O)c1ccc(-c2nc(-c3ccccc3)cs2)cc1	0.89µM*	2%	14%	?	5.6µM*	?
C/C(=N\Nc1ccc([N+](=O)[O-])cc1)c1ccc(N2CCOCC2)cc1	1%	.	6%	17%	.	8.5µM*
Cc1ccc(NC(=O)NCc2ccc3[nH]c(C)cc3c2)cc1	13%	-2%	4%	14%	22µM*	?
CC1(C)Cc2c(sc(NC(=S)NC(=O)c3ccccc3)c2C(=O)O)CO1	7%	-2%	-1%	2%	2%	?
O=C(COc1ccc2ccccc2c1)Nc1ccncc1	-12%	1%	-2%	2%	.	9.5µM*
O=C(O)C1CCC(N2C(=O)c3cccc([N+](=O)[O-])c3C2=O)CC1 (stereo not given)	2%	.	-5%	1%	.	6%
O=C1S/C(=C/c2ccc(N3CCOCC3)o2)C(=O)N1Cc1ccc(F)cc1	-4%	-6%	1%	0%	-17%	?
Clc1ccc(OCCSc2ncccn2)cc1	3.5µM*	-3%	8.2µM*	2.5µM*	25µM*	6.7µM*
Cc1c(-c2ccc(Br)cc2)nc2ccccn12	2.5µM*	.	?	3.2µM*	.	2.4µM*
COc1ccc(OCC(=O)NC(=S)N2CCCc3ccccc32)cc1	-1%	-5%	10µM*	7%	15%	27µM*
SMILES	Rab9 prom act	KinaseGlo FLuc	ELG1 genotoxic	NPC1 promoter act	SMN2 splice up	FLuc modulator
O=C(N/N=C\c1cccnc1)c1ccccc1O	?	.	?	28%	.	7.6µM*
O=c1oc2ccccc2c(O)c1/C=C1\C=Nc2ccccc21	-3%	0%	-2%	13%	-13%	27µM*
CC(C)Sc1nc2ccccc2n1CC(=O)O	-4%	2%	-6%	-1%	.	3%
O=C(NCCc1csc2nc(-c3cccc(F)c3)nn12)c1ccc(Br)o1	.	.	.	.	.	-17%
COc1cccc(/C=N/n2nnnc2N)c1O	3%	.	15%	-3%	.	?
Cc1ccc2nc(N/N=C/c3ccco3)cc(C)c2c1	2.5µM*	-3%	9%	2.8µM*	.	2.7µM*
CNC(=O)c1c(NC(=O)c2ccc3ncsc3c2)sc(C)c1C	1%	.	24%	-1%	.	?
CCn1cc(Br)c(C(=O)Nc2ccc(F)c(Cl)c2)n1	2.8µM*	0%	?	2.2µM*	11%	17µM*
Cc1ccc(-c2nc(N/N=C/c3cccnc3)c3ccccc3n2)cc1	3.5µM*	7.9µM*	?	?	?	0.12µM*
COc1cc(/C=N/NC(=S)Nc2cccc(S(=O)(=O)N(C)C)c2)ccc1O	0%	14%	1%	-3%	21%	2.7µM*
CN(CC1COc2ccccc2O1)C(=O)c1ccc(Cl)c(S(=O)(=O)N2CCCCCC2)c1 (stereo not given)	0%	.	-5%	1%	.	0%
C/C(CC(=O)Nc1cc(C)ccn1)=N\NC(=O)c1cccc(C)c1	-6%	-4%	-13%	6%	3%	-17%
CCC(=O)NC1Cc2ccccc2C(c2ccccc2)C1 (stereo not given)	.	.	.	.	-7%	.
S=C(NCCSCc1c(Cl)cccc1Cl)Nc1ccccc1	-1%	-8%	-10%	-1%	14%	-12%
CC(C)c1nn2c(=O)cc(COC(=O)c3ccc(NC(=O)C4CCCCC4)cc3)nc2s1	.	.	.	.	.	-3%
Cc1ccccc1C(=O)NCCSc1ccccc1	2.8µM*	-6%	7.3µM*	3.5µM*	13µM*	9.5µM*
NC(=O)c1ccsc1NC(=O)CS(=O)(=O)c1ccc(F)cc1	-2%	.	3%	7%	.	-19%
CC(=O)N(/N=C1\Sc2ccccc2C1=O)c1cccc(C)c1	14%	?	?	?	5.6µM*	11µM*
COc1ccccc1NC(=O)CCn1c(=O)c2cccn2c2ccccc21	1%	.	-6%	-1%	.	-2%
CC/C(=N\NC(=O)CNC(=O)/C=C/c1ccc(OC)cc1)c1ccccc1	-2%	.	0%	-6%	.	3%
Cc1ccc(SCC(=O)Nc2ccc(N3CCN(c4ccccc4)CC3)c(F)c2)cc1	-2%	4%	1%	3%	-14%	4%

Bioassay records (PubChem)
